For 33 compounds, binding remaining, % of control results are on record in PubChem BioAssay AID485284 (NMMLSC, 2010).

Entries with a potency or affinity are not part of this list.

The assay is described as follows: inhibitors of CD8+ T cell–vesicle binding, dose response, mouse 2C CD8+ T cells, flow cytometry (AID 485284).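 Note: drosophila derived vesicles carrying Ld MHC with QL9 peptide plus B7-1 and ICAM-1; vesicle binding seen as anti-B7-1 PE fluorescence on CD8 gated cells.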 The following applies: 2C mouse CD8+ T cell-exosome binding; at 45 µM (top of the series). On the technique in general: A flow cytometer gives signals particle by particle.
For `COc1ccccc1NS(=O)(=O)c1ccc(C)c(NC(=O)c2ccc(S(=O)(=O)N3CCCCCC3)cc2)c1`, the binding remaining, % of control came to 134%.
For `Cc1c(C(=O)NCCSCc2c(F)cccc2Cl)cnn1-c1ccc(Cl)cc1` the value was 144%; for `CCCCn1c(N)c(N(CCOC)C(=O)C2CC(=O)N(c3ccc(CC)cc3)C2)c(=O)[nH]c1=O` (stereo not drawn), 17.2%; for `COc1ccc(-c2cc(=O)c3cc(O)ccc3o2)cc1`, 110%.
Consider `Cc1ccc(S(=O)(=O)Nc2c3ccccc3nc(=O)n2-c2ccccc2)cc1`, for which the binding remaining, % of control amounted to 71.8%.
Take `Cc1ccc(NC(=O)COC(=O)CCc2c[nH]c3ccccc23)c(C)c1`: the binding remaining, % of control is 138%.
The same measure for `COc1ccc([C@H]2CC(=O)C=C(c3cccc(Cl)c3)C2)cc1`: 141%; for `CN(CC(=O)Nc1cccc(F)c1)C(=O)c1ccc(S(=O)(=O)N2CCCC2)cc1`: 21.6%; for `Cc1c(C)c2c(OCC(=O)NCC(O)c3ccccc3)cc3c(c2oc1=O)CCC(C)(C)O3` (stereo not drawn): 72.4%.
For `C=CCNC(=S)Nc1sc2c(c1C(N)=O)CCCC2` the value was 163%; for `COc1ccc(CNC(=O)COC(=O)CCN2C(=O)C3CC=CCC3C2=O)cc1OC` (stereo not drawn), 190%.
As to `Cc1ccc(Cn2c([N+](=O)[O-])cnc2C)cc1`, the binding remaining, % of control is 35%.
As to `CCOc1ccc(Cl)cc1/C=N/NC(=O)c1ccccc1`, the binding remaining, % of control came out at 35.5%.
With `O=C(N/N=C/c1cccc(OCc2ccccc2)c1)c1ccc(Br)cc1`, the binding remaining, % of control came to 63.5%.
For `O=C(/C=C/c1ccccc1Cl)NCCc1ccccc1`, the binding remaining, % of control stood at 116%.
As to `CCOC(=O)N1CCN(Cc2nc(-c3ccc(C)cc3)no2)CC1`, the binding remaining, % of control was found to be 78.4%.
For `COc1ccc([C@H]2CC(=O)C=C(c3c(C)cc(C)cc3C)C2)cc1`, the binding remaining, % of control amounted to 56.3%.
As for `COc1ccc(N2C(=O)CC(Sc3ncn[nH]3)C2=O)c(OC)c1` (stereo not drawn), the binding remaining, % of control was 135%.
`Cc1ccccc1CS(=O)(=O)CCC(=O)N1CCN(c2ccc(N3CCOCC3)nn2)CC1`: the binding remaining, % of control turned out to be 40.8%.
The same measure for `COc1ccc(NC(=O)[C@H](C)NC(=O)C2CCN(S(=O)(=O)c3ccc(C)cc3)CC2)cc1`: 108%; for `CC(C)(C)NC(=O)COc1ccc(CNCc2cccnc2)cc1`: 90.5%.
In the case of `O=C1N=C(N2CCOCC2)S/C1=C\c1cccs1`, the binding remaining, % of control amounted to 99.5%.
For `COc1ccc(CNC(=O)c2cccnc2SC)cc1OC`, the binding remaining, % of control was found to be 132%.
For `CCOc1ccc(CCNC(=O)c2cccc(-n3cnnn3)c2)cc1OCC` the value was 164%.
On to `Cc1ccc(S(=O)(=O)N2CCN(C(=O)CNC(=O)c3ccc(Cl)cc3)CC2)cc1`, for which the binding remaining, % of control worked out at 219%.
`CCOC(=O)c1ccc(NC(=O)CN2C(=O)NC3(CCCCCCC3)C2=O)cc1`: the binding remaining, % of control was determined as 44.2%.
As to `CCN1CCN(c2ccc(S(=O)(=O)N3CCOCC3)cc2NC(=O)/C=C/c2ccc(C)cc2)CC1`, the binding remaining, % of control worked out at 98.1%.
`Cc1ccccc1C(=O)NCC(=O)N1CCN(C/C=C/c2ccccc2)CC1`: the binding remaining, % of control stood at 42.6%.
The same measure for `O=C(CN1C(=O)NC2(CCCCCC2)C1=O)N1CCN(c2ccccc2)CC1`: 158%; for `Cn1c(=O)c2cc(S(=O)(=O)NCCC(=O)NC3CCCCCC3)ccc2n(C)c1=O`: 83.7%.
In the case of `CCCCN(C(=O)C1CCC1)c1c(N)n(CC(C)C)c(=O)[nH]c1=O`, the binding remaining, % of control was 53.6%.
Regarding `COc1ccc(OC)c(NC(=O)CCN2CCCCC2)c1`, the binding remaining, % of control came to 220%.
Turning to `O=C(NCc1ccccc1C(F)(F)F)C1CCC(=O)N(CCCc2ccccc2)C1` (stereo not drawn), the binding remaining, % of control was 90.8%.
